In the library only some 2.9% were active in any assay of this set; here they are far more common.
FXN GAA850 act – FXN promoter activators, primary screen, cell-based, luciferase luminescence, HEK293 lucGAA850; HEK293 lucGAA850 FXN promoter luciferase reporter, 24 h; percent of 10 µM SAHA response; 360,000 tested, 0.56% active; AID 540364, 2011; activation, % at 6 µM;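 active = activation above the average of all compounds screened plus 3 SD, cutoff fixed separately per campaign, cut at about 7.5% in these data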
FAS TE block – FAS thioesterase domain inhibitors, primary screen, biochemical, fluorescence intensity, uHTS; recombinant FAS-TE, OMFH fluorogenic substrate, fluorescence endpoint; AID 602261, 2012; 360,000 tested, 0.67% active; Fatty acid synthase (Homo sapiens), P49327; inhibition, % at 15 µM;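 active = compounds whose normalised, plate-corrected inhibition of enzyme fluorescence in the single-dose primary screen is 50% or more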
SMARCA2 activ – SMARCA2 (BRM) function activators, primary screen, cell-based, luminescence, high throughput. MG213 cells, MMTV-luciferase reporter, dexamethasone, overnight. activation, % at 9.1 µM. 370,000 tested, 1% active. AID 652017, 2013; in the data active = activation above about 7.8%
proKLK7 act – proKLK7 zymogen activators, primary screen, biochemical, fluorescence intensity. 370,000 tested, 0.9% active. Kallikrein-7 (Homo sapiens), P49862. AID 652039, 2013. purified proKLK7, EDANS-DABCYL substrate fluorescence; 100% is mature enzyme control, 0% vehicle. activation, % at 7 µM;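 active = activation above the mean of all tested compounds plus 3 SD, computed per campaign excluding outliers beyond control limits, cut at about 13% in these data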
Target sequence (P49862 whole entry, looked up): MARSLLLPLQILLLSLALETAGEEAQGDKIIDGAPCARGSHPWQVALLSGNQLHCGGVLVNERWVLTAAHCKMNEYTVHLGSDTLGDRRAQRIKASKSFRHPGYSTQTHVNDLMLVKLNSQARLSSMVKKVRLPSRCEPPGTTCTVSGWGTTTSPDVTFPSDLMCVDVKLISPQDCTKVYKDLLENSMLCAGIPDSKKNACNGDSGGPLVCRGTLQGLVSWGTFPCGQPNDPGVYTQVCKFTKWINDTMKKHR
SMARCA2 conf – SMARCA2 (BRM) function activators, confirmation, cell-based, luminescence, triplicate; shares compounds with SMARCA2 activ; MG213 cells, MMTV-luciferase with dexamethasone, overnight; MG213 cells expressing E1A, Rb sequestered; DMSO wells 0%, reference activator 100%; activation, % at 9.1 µM; 3,500 tested, 30% active; AID 652260, 2013;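 active = activation above its plate's cutoff, the mean activation of tested wells plus 3 SD, cut at about 7.9% in these data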
GAL4-VP16 Luc – GAL4-VP16 luciferase reporter activation, counter-screen for SMARCA2 (BRM) activator project, cell-based, pG5luc, luminescence, high throughput; 3,500 tested, 41% active; shares compounds with SMARCA2 activ; HEK293 GAL4-VP16 pG5luc reporter; scaled: DMSO wells 0%, SAHA wells 100%; activation, % at 9.1 µM;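 active = activation above the solvent-only control well mean plus 3 SD, averaged across control plates, cut at about 5.2% in these data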
Large screens that a line does not name were inactive (follow-up assays come after a bar, where shown); ! = a repeat was not active.

CCC(=O)Nc1cc(C(=O)OCC(=O)c2ccccc2)ccc1C	SMARCA2 activ 11 | SMARCA2 conf inactive | GAL4-VP16 Luc 7.7
COCCCN1C(=O)C(CC(=O)NCc2cccc3ccccc23)CC(C(=O)N2CCCCCC2)=C1C (stereo unspecified)	none (no result: FXN GAA850 act)
O=C(Nc1cccc(O)c1)c1c(O)c2ccccc2[nH]c1=O	SMARCA2 activ 10 | SMARCA2 conf inactive | GAL4-VP16 Luc 9.3
O=C(OCCCN1C(=O)c2ccccc2C1=O)c1ccco1	none
CC(=O)c1ccc(OCCCC(=O)OCc2nnc(-c3ccc(Cl)cc3)o2)cc1	SMARCA2 activ 8.3 | SMARCA2 conf 8.4 | GAL4-VP16 Luc inactive
CCCCCCOC(=O)c1ccc(N)cc1	SMARCA2 activ 8.0 | SMARCA2 conf inactive | GAL4-VP16 Luc 5.8
CCc1nc2ccc(C(=O)N(C)Cc3ccccc3)cn2c1N(C)Cc1ccc(OC)cc1	SMARCA2 activ 9.9 | SMARCA2 conf inactive | GAL4-VP16 Luc inactive
CCn1c(=S)sc2c(=O)n(-c3ccccc3)c(SCC(=O)NCc3ccco3)nc21	none
COc1ccc(-c2noc(CSc3nc4ccccc4c(=O)n3-c3ccc(C)cc3)n2)cc1	SMARCA2 activ 12 | SMARCA2 conf inactive | GAL4-VP16 Luc inactive
Cc1c(C(=O)N2CCN(C)CC2)oc2c1C(=O)CC(C)(C)C2	none
CCc1nc2ccc(C(=O)NCc3ccc(OC)cc3)cn2c1N(C)Cc1ccc(OC)cc1	none
COC(=O)C1=NN(c2ccc(OC)cc2)C2C(=O)N(c3ccccc3OC)C(=O)C12 (stereo unspecified)	none
Cn1cc(CCCC(=O)NCc2ccc(F)cc2)c2ccccc21	none
OCCCCCN=c1cc(-c2ccccc2)oc2ccc(Cl)cc12	SMARCA2 activ 13 | SMARCA2 conf 19 | GAL4-VP16 Luc inactive
CCOC(=O)[C@]12CCCC3=C1N(CCC3)C(=O)[C@@H](CC(=O)NCc1ccc(OC)c(OC)c1)C2	SMARCA2 activ 8.0 (no result: FXN GAA850 act, FAS TE block) | SMARCA2 conf inactive | GAL4-VP16 Luc inactive
Cc1ccc(N2CC(C(=O)N3CCC(C(=O)Nc4nnc(C(C)C)s4)CC3)CC2=O)cc1 (stereo unspecified)	none
Cc1nc2ccc([N+](=O)[O-])cc2c(=O)n1Cc1cccc(F)c1	none
COc1cc(CNc2cccc(F)c2)cc(Br)c1O	SMARCA2 activ 9.2 | SMARCA2 conf inactive | GAL4-VP16 Luc inactive
O=C(COC(=O)c1cccc(O)c1)c1ccccc1	SMARCA2 activ 8.5 | SMARCA2 conf 13 | GAL4-VP16 Luc inactive
N#C/C(=N\Nc1cccc(F)c1)C(=N)N1CCCCCC1	SMARCA2 activ 8.5 | SMARCA2 conf inactive | GAL4-VP16 Luc 11
C(=C\c1nc(N2CCCCCC2)c2ccccc2n1)/c1ccccc1	SMARCA2 activ 9.3 | SMARCA2 conf inactive | GAL4-VP16 Luc inactive
CC#CCN1C=C(C(=O)OCC)C(C)N(Cc2ccc(Br)cc2)S1(=O)=O (stereo unspecified)	none
Cc1ccc(CNC(=O)CCn2c(=O)oc3ccccc32)cc1	none
O=C(COc1ccc2c(c1)C(=O)CC1(CCCCC1)O2)NCc1ccccc1	none
COc1cc(-c2cc(NC=O)c3ncc(-c4ccc(C(C)=O)cc4)n3c2)ccc1O	SMARCA2 activ 14 | SMARCA2 conf 21 | GAL4-VP16 Luc inactive
COC(=O)c1ccc(C(=O)OC)c(NC(=S)N2CCN(c3cccc(Cl)c3)CC2)c1	SMARCA2 activ 11 | SMARCA2 conf inactive | GAL4-VP16 Luc inactive
CC1(C)CCC[C@]2(C)C(CS(=O)c3ccccc3)=C(C=O)CC[C@@H]12 (stereo partly specified)	none
COc1ccc(/C=C/c2noc(-c3ccccc3O)n2)cc1	SMARCA2 activ 8.6 | SMARCA2 conf inactive | GAL4-VP16 Luc 7.0
CCOCCCNC(=O)C(c1ccccc1)N(Cc1cccs1)C(=O)CNC(=O)c1ccccc1 (stereo unspecified)	SMARCA2 activ 8.7 | SMARCA2 conf inactive | GAL4-VP16 Luc inactive
CCc1ccc(CN(C)C(=O)C2=CC=CN3CCS(=O)(=O)N=C23)cc1	none
CCc1ccccc1OCC(=O)OCC(=O)Nc1cc(C)on1	SMARCA2 activ 8.3 | SMARCA2 conf inactive | GAL4-VP16 Luc inactive
CC(C)CSc1ccc(S(=O)(=O)NCC(=O)O)cc1[N+](=O)[O-]	none
C=CCc1ccc(OC(=O)c2ccccc2)c(OC)c1	none
CC(=O)c1cccc(Nc2cc(C)nc3ccc(C)cc23)c1	SMARCA2 activ 11 | SMARCA2 conf inactive | GAL4-VP16 Luc inactive
Cn1cc(-c2nnc(-c3ccccc3)o2)c2ccccc21	SMARCA2 activ 13 | SMARCA2 conf inactive | GAL4-VP16 Luc 7.2
COC(=O)c1c(-c2cccnc2)csc1NC(=O)c1cc(C)on1	SMARCA2 activ 10 | SMARCA2 conf 19 | GAL4-VP16 Luc 14
CCN1C(=O)[C@H]2[C@@H](c3ccc(C)cc3)N3C(=O)N(c4ccccc4)C(=O)[C@@]3(CC)[C@H]2C1=O	none
CCC(=O)NC1=C(Nc2ccc(N)cc2)C(=O)c2ccccc2C1=O	SMARCA2 activ 9.0 | SMARCA2 conf inactive | GAL4-VP16 Luc 11
CCOC(=O)c1ccc(COC(=O)c2ccc3c(c2)-c2ccccc2C3=O)cc1	SMARCA2 activ 8.9 | SMARCA2 conf inactive | GAL4-VP16 Luc inactive
Cc1n[nH]c(=S)n1/N=C/c1ccc(OCc2ccc(Cl)cc2Cl)cc1	SMARCA2 activ 13 | SMARCA2 conf inactive | GAL4-VP16 Luc inactive
COc1cccc(NC(=O)c2ncc(Cl)c(Cl)c2Cl)c1	SMARCA2 activ 8.7 | SMARCA2 conf inactive | GAL4-VP16 Luc inactive
CCCNS(=O)(=O)c1cccc(C(=O)OCc2cc(=O)oc3cc(OC)ccc23)c1	none
COc1ccccc1C1C2=C(CCCC2=O)N(CC(=O)O)C2=C1C(=O)CCC2	none
O=C1c2ccccc2CN1c1ccccc1	SMARCA2 activ 9.7 | SMARCA2 conf 11 | GAL4-VP16 Luc 9.8
CCN1CCC(=NNC(=O)c2ccco2)CC1	SMARCA2 activ 14 | SMARCA2 conf inactive | GAL4-VP16 Luc inactive
O=c1[nH]c(CSc2nc3ccccc3s2)nc2ccccc12	SMARCA2 activ 8.4 | SMARCA2 conf inactive | GAL4-VP16 Luc inactive
Cc1cc(NC(=O)c2ccco2)sc1C	SMARCA2 activ 9.1 | SMARCA2 conf 12 | GAL4-VP16 Luc 11
CC1=Nn2c(nc3sc4c(c3c2=O)CCCC4)SC1	SMARCA2 activ 10 | SMARCA2 conf inactive | GAL4-VP16 Luc inactive

From PubChem BioAssay
